Results on 57 molecules are retold here after PMC4336329 (PLoS ONE, 2015).

Molecules are shown by their SMILES. The campaign covered roughly 310,000 compounds. About 2,200 (0.71%) showed an effect of 50% or more. Effects have a minus sign here. The sample holds strong results, similar compounds and a random draw of the others, so the mix is not that of the screen.

Sequence of human ether-à-go-go-related gene (hERG) potassium channel (Q12809 whole entry, looked up): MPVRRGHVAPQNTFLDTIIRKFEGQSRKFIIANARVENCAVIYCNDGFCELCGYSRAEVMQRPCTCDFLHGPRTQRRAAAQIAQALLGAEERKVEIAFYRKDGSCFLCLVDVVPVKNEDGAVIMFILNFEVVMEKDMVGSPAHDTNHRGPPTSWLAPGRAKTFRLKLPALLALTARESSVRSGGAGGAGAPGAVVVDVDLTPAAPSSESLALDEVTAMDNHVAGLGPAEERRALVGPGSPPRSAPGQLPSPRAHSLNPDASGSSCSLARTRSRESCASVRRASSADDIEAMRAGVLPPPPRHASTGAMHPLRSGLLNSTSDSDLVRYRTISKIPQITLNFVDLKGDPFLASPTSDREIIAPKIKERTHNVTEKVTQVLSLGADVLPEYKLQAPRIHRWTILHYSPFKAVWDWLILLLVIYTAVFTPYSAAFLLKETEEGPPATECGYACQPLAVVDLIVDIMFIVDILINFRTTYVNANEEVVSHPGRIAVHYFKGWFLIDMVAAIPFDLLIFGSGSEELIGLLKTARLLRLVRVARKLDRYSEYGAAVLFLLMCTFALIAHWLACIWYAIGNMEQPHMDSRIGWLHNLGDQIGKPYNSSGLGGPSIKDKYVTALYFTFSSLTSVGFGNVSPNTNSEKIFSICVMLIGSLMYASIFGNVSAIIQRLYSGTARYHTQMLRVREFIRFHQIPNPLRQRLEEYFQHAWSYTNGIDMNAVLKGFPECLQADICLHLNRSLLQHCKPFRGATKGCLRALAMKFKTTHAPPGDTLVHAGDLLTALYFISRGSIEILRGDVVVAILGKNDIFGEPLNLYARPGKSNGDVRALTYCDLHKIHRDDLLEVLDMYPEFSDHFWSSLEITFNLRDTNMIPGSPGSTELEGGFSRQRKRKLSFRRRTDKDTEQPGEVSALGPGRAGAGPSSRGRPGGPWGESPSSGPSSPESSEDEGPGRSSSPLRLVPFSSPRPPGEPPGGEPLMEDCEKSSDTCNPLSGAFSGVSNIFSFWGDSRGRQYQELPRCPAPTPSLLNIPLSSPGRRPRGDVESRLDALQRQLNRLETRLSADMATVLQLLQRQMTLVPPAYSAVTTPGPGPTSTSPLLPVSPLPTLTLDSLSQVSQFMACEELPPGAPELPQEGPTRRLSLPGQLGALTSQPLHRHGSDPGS

This test has as its target human ether-à-go-go-related gene (hERG) potassium channel (human, UniProt Q12809). The test is described as follows: primary screen, population patch clamp on CHO cells stably expressing hERG; higher = less effect of the substance.
With `Fc1ccc(N2CCN(Cc3cn[nH]c3-c3ccccc3)CC2)cc1`, the “hERG current change (%, negative = inhibition) at 1uM” value stood at -27%.

`O=C(c1ccc(OC2CCN(C/C=C/c3ccc(F)cc3)CC2)cc1)N1CCCCC1`: the “hERG current change (%, negative = inhibition) at 1uM” value is recorded as -19.2%.

As for `CSc1ccc(NC(=O)NCCCN2CCN(c3ccccc3F)CC2)cc1`, the “hERG current change (%, negative = inhibition) at 1uM” value is -12.8%.

Consider `Nc1n[nH]c2cc(=O)n(-c3cccc(C(F)(F)F)c3)nc12`, for which the “hERG current change (%, negative = inhibition) at 1uM” value is on record as 12.3%.

On to `O=C(Cn1cncc1-c1ccc([N+](=O)[O-])cc1)Nc1ccccc1F`, for which the “hERG current change (%, negative = inhibition) at 1uM” value is recorded as -0.387%.

For `Cc1nc2scc(-c3ccco3)c2c(=O)n1/N=C/N(C)C`, the “hERG current change (%, negative = inhibition) at 1uM” value is reported as 5.8%.

As to `CN(CC(=O)Nc1ccccc1C(F)(F)F)C(=O)COc1ncnc2sccc12`, the “hERG current change (%, negative = inhibition) at 1uM” value stood at 6.31%.

Consider `CSc1cccc(NS(=O)(=O)c2ccc(F)cc2)c1`, for which the “hERG current change (%, negative = inhibition) at 1uM” value is 7.73%.

Take `CCCCC(=O)Nc1c(-c2ccc(OC)c(OC)c2)c(=O)c2ccccc2n1C`: the “hERG current change (%, negative = inhibition) at 1uM” value is listed as 10.7%.

Take `CC1CCCCN1CCCNC(=O)c1nn(C)c2c1CSc1ccccc1-2` (stereo not drawn): the “hERG current change (%, negative = inhibition) at 1uM” value is listed as -23.4%.

On to `CC(Sc1nc(-c2ccccc2)cc(C(F)(F)F)n1)C(=O)NCc1ccco1` (stereo not drawn), for which the “hERG current change (%, negative = inhibition) at 1uM” value is recorded as 4.96%.

Take `COc1ccc(/C=C2\SC(=S)N(CC(=O)NC3CCS(=O)(=O)C3)C2=O)cc1` (stereo not drawn): the “hERG current change (%, negative = inhibition) at 1uM” value is on record as 17.2%.

As for `Cc1ccc(OCC(O)CN2CCc3ccccc3C2)c(C)c1.Cl` (stereo not drawn), the “hERG current change (%, negative = inhibition) at 1uM” value was -42.6%.

In the case of `CCN(CC)CC(=O)c1c[nH]c2ccc(OC)cc12`, the “hERG current change (%, negative = inhibition) at 1uM” value was 3.98%.

Turning to `COc1ccc2[nH]c(C(=O)O)c(CCNC(=O)/C=C/c3ccc(O)c(OC)c3)c2c1`, the “hERG current change (%, negative = inhibition) at 1uM” value is listed as 13.1%.

Consider `Fc1ccc(CSc2nnc3ccc(-c4ccncc4)nn23)cc1`, for which the “hERG current change (%, negative = inhibition) at 1uM” value is on record as -61.2%.

With `N=c1c(C(=O)NC2CCCC2)cc2c(=O)n3ccccc3nc2n1CCCN1CCOCC1`, the “hERG current change (%, negative = inhibition) at 1uM” value was -63.7%.

Turning to `Cc1ccc(S(=O)(=O)NCC2CCC(C(=O)NCCCN3CCCC3=O)CC2)cc1` (stereo not drawn), the “hERG current change (%, negative = inhibition) at 1uM” value is reported as 11.2%.

Take `COc1ccc(CN2CCC(N(CCc3ccccc3)Cc3ccccc3)CC2)c(OC)c1.O=C(O)C(=O)O`: the “hERG current change (%, negative = inhibition) at 1uM” value is given as -79.8%.

Take `COc1ccc2[nH]cc(C(O)CN3CCN(c4ccccc4F)CC3)c2c1` (stereo not drawn): the “hERG current change (%, negative = inhibition) at 1uM” value came to 8.35%.

Turning to `CCCCCCN1C=CC=C/C1=C/C=C(C#N)C#N`, the “hERG current change (%, negative = inhibition) at 1uM” value was -26.6%.

Consider `O=C(NCc1ccc2c(c1)OCO2)c1ccc(S(=O)(=O)C(F)F)cc1`, for which the “hERG current change (%, negative = inhibition) at 1uM” value was -0.408%.

Regarding `O=C(NO)c1ccc(C(=O)N(C2CCCCC2)C2CCCCC2)cc1`, the “hERG current change (%, negative = inhibition) at 1uM” value is given as 3.06%.

Turning to `Cc1ccc(NC(=O)C(c2ccccc2)N2CCN(CC(=O)N3CCOCC3)CC2)cc1` (stereo not drawn), the “hERG current change (%, negative = inhibition) at 1uM” value is -8.48%.

For `Cc1ccccc1-c1nc2ccc(Cl)cc2c(=O)n1O`, the “hERG current change (%, negative = inhibition) at 1uM” value was 15.4%.

`Cc1ccc(C(=O)NC2CCN(CCCC(=O)c3ccc(F)cc3)CC2)cc1`: the “hERG current change (%, negative = inhibition) at 1uM” value is -72.9%.

As for `COc1cc(O)c(C(CCN2CCCC(C)C2)c2ccc(N(C)C)cc2)c(OC)c1` (stereo not drawn), the “hERG current change (%, negative = inhibition) at 1uM” value is -9.72%.

As for `CCOc1cc(/C=N/NC(=O)c2cccnc2)cc(Br)c1OCC(N)=O`, the “hERG current change (%, negative = inhibition) at 1uM” value is -69.4%.

As for `O=C(O)C(=O)O.c1ccc(-c2ccccc2OCCOCCN2CCCCC2)cc1`, the “hERG current change (%, negative = inhibition) at 1uM” value stood at -18.9%.

Turning to `CCCCC(=O)NNC(=S)NC(=O)C(c1ccccc1)c1ccccc1`, the “hERG current change (%, negative = inhibition) at 1uM” value amounted to 12.3%.

With `COc1cc(/C=C2\SC(N3CCc4ccccc4C3)=NC2=O)cc(OC)c1OC`, the “hERG current change (%, negative = inhibition) at 1uM” value is given as 5.93%.

Regarding `COc1ccc(NC(=O)c2ccc(S(=O)(=O)N3CCCC3)cc2)cc1OC`, the “hERG current change (%, negative = inhibition) at 1uM” value was -102%.

Take `Cc1ccc(N=C2NC(=O)C(CC(=O)O)S2)cc1` (stereo not drawn): the “hERG current change (%, negative = inhibition) at 1uM” value is given as 8.56%.

In the case of `CC(NC(=S)NCCCN1CCOCC1)C12CC3CC(CC(C3)C1)C2` (stereo not drawn), the “hERG current change (%, negative = inhibition) at 1uM” value came to 12.9%.

On to `Cc1cc(CN(C)C(=O)c2ccc(OC3CCN(Cc4ccccn4)CC3)cc2)on1`, for which the “hERG current change (%, negative = inhibition) at 1uM” value is reported as -2.96%.

Consider `Cc1ccc(N2CCN(CCCN3C(=O)C4CCCN4C3=O)CC2)cc1.Cl` (stereo not drawn), for which the “hERG current change (%, negative = inhibition) at 1uM” value is given as 4.77%.

Turning to `Cl.OC(COCC1COc2ccccc2O1)CN1CCN(c2ccccc2)CC1` (stereo not drawn), the “hERG current change (%, negative = inhibition) at 1uM” value came to -24.7%.

For the molecule `COc1ccc(-n2c(-c3ccc(Br)cc3)c[n+]3c2SC(C)C3)cc1.[Br-]` (stereo not drawn), the “hERG current change (%, negative = inhibition) at 1uM” value is on record as -26%.

As to `C=CCNC(=O)CN1CCC(n2nnc3cc(C(F)(F)F)ccc32)CC1`, the “hERG current change (%, negative = inhibition) at 1uM” value is reported as -0.772%.

Regarding `Cc1cc(-n2cccn2)ccc1CN1CCN(C2CCCC2)C(CCO)C1` (stereo not drawn), the “hERG current change (%, negative = inhibition) at 1uM” value is listed as -54.2%.

For `O=C(CN1CCN(C/C=C/c2ccccc2)CC1)Nc1ccc(F)cc1F`, the “hERG current change (%, negative = inhibition) at 1uM” value is -87.4%.

With `Cc1ccc(CN2C(=O)CN=C(c3ccccc3)c3ccccc32)cc1`, the “hERG current change (%, negative = inhibition) at 1uM” value is listed as 2.73%.

With `Cc1nn(CC(=O)OCC(=O)Nc2ccccc2[N+](=O)[O-])c(C)c1[N+](=O)[O-]`, the “hERG current change (%, negative = inhibition) at 1uM” value is reported as 7.87%.

Consider `Cc1cc(C)n(-c2nc(-c3ccccc3)cs2)n1`, for which the “hERG current change (%, negative = inhibition) at 1uM” value is listed as 1.91%.

Regarding `Cc1oc(-c2ccc(Cl)cc2)nc1CN1CCCC(C(=O)NC2CC2)C1` (stereo not drawn), the “hERG current change (%, negative = inhibition) at 1uM” value turned out to be -18.2%.

`O=C(CP(=O)(c1ccccc1)c1ccccc1)N1CCCCC1`: the “hERG current change (%, negative = inhibition) at 1uM” value stood at 6.28%.

Take `CCCCn1c(N)c(N(CCOC)C(=O)C2CCN(S(=O)(=O)c3ccc(C)cc3C)CC2)c(=O)[nH]c1=O`: the “hERG current change (%, negative = inhibition) at 1uM” value came out at 14.6%.

As for `COc1ccc(C(=O)NC2CC2)cc1OC1CCN(Cc2ccc(F)c(F)c2)CC1`, the “hERG current change (%, negative = inhibition) at 1uM” value is -70.2%.

As to `O=C1C=C(c2ccc(-c3ccccc3)cc2)C[C@@H](c2ccc(F)cc2)C1`, the “hERG current change (%, negative = inhibition) at 1uM” value came out at 6.09%.

For the molecule `OCCCn1c(C2CCCN2c2nc(-c3ccc(F)cc3)cs2)nc2cc(C(F)(F)F)ccc21` (stereo not drawn), the “hERG current change (%, negative = inhibition) at 1uM” value was 2.52%.

Consider `O=C(CCC(=O)N1CCOc2ccccc21)NCCCN1CCN(Cc2ccccc2)CC1`, for which the “hERG current change (%, negative = inhibition) at 1uM” value is reported as -41.9%.

For `N=c1c(C(=O)NCc2ccc(F)cc2)cc2c(=O)n3ccccc3nc2n1Cc1ccco1`, the “hERG current change (%, negative = inhibition) at 1uM” value was -85%.

For the molecule `COc1ccc(CCN(C)Cc2ccc(F)cc2F)cc1OC`, the “hERG current change (%, negative = inhibition) at 1uM” value was found to be -2.08%.

For `CC(CN1CCC(n2nccc2NC(=O)C2CCCC2)CC1)c1ccccc1` (stereo not drawn), the “hERG current change (%, negative = inhibition) at 1uM” value is reported as 2.95%.

With `CC1CN(CC(O)COC(c2ccc(Cl)cc2)c2ccc(Cl)cc2)CC(C)O1.Cl` (stereo not drawn), the “hERG current change (%, negative = inhibition) at 1uM” value is on record as -2.64%.

For `CC(Nc1ccc(F)cc1)=[N+](C)CCNS(=O)(=O)c1ccc(Cl)cc1.[I-]`, the “hERG current change (%, negative = inhibition) at 1uM” value was -45.1%.

For the molecule `COc1cc(C2NC(=O)NC(C)=C2C(=O)NCc2ccccc2)c(Cl)cc1O` (stereo not drawn), the “hERG current change (%, negative = inhibition) at 1uM” value was 13.7%.
